# In the supplement of paper PMC11732987, “Enantioselective OTUD7B fragment discovery through chemoproteomics screening and high-throughput optimisation” (Communications Chemistry, 2025):
# Values without a mark were called inactive.
# What was measured:
# Test in all cases: log2 ratio of Biotin-Ahx-Ub-VS probe labelling (fragment/DMSO); higher = less target engagement (more negative = stronger competition), active = hit call of the paper (q ≤ 0.05, log2 ratio ≤ -1)
# Details in all cases: compound concentration: 200 uM; treatment time: 3 h
# USP42 = target: T1, USP42 (UniProt Q9H9J4)
# T1 sequence (whole entry): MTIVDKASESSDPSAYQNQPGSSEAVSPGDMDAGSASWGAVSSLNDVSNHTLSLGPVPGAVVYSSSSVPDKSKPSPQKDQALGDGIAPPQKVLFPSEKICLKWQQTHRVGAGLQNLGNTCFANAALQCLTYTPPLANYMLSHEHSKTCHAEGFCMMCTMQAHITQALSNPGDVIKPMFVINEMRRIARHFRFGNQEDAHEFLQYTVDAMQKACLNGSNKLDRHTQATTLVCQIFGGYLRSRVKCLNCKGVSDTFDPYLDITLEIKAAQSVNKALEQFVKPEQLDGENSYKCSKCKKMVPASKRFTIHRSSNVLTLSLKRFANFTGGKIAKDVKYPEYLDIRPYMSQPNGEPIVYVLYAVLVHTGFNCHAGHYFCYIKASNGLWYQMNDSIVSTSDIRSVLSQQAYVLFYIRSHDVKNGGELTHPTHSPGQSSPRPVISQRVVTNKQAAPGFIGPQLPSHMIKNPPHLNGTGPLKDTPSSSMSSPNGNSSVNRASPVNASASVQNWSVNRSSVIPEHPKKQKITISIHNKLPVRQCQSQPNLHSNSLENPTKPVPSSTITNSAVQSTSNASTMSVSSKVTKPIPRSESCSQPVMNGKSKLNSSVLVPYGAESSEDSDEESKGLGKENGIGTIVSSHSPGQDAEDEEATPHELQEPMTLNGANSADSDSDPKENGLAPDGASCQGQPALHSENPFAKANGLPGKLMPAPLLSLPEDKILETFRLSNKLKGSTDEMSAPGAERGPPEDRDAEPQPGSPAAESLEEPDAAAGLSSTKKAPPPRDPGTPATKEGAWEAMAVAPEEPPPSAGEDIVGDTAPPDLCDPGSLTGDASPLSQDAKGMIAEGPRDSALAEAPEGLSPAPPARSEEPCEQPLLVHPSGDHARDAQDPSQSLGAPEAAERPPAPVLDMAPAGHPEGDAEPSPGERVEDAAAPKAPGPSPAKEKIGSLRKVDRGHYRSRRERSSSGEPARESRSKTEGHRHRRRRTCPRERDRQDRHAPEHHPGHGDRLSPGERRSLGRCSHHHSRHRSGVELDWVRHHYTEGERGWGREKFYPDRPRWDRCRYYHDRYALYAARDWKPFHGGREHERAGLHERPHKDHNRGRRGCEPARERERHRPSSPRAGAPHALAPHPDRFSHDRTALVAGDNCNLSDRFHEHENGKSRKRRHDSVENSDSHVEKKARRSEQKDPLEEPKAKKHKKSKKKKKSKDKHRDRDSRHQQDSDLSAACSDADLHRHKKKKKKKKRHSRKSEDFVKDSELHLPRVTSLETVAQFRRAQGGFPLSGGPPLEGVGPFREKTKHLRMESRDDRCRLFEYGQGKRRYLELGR
# Summary of the method: (§1)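 Labelled DUBs from HEK293T lysate were NeutrAvidin-enriched, digested with LysC and trypsin, and run by diaPASEF LC-MS/MS. Before that, each 495 µg sample in Tris/CHAPS/IGEPAL buffer with protease inhibitors was treated in triplicate with fragment at 200 µM or vehicle for 3 h, then with Biotin-Ahx-Ub-VS at 0.5 µM final for 1 h. Values are average log2 ratios of fragment over vehicle by unpaired t-test, based on global-median-normalised Spectronaut label-free quantities from proteins with ≥2 unique peptides.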
# USP46 = USP46 (UniProt P62068)
# Summary of the method: as §1
# USP47 = target: T2, USP47 (UniProt Q96K76)
# T2 sequence (whole entry): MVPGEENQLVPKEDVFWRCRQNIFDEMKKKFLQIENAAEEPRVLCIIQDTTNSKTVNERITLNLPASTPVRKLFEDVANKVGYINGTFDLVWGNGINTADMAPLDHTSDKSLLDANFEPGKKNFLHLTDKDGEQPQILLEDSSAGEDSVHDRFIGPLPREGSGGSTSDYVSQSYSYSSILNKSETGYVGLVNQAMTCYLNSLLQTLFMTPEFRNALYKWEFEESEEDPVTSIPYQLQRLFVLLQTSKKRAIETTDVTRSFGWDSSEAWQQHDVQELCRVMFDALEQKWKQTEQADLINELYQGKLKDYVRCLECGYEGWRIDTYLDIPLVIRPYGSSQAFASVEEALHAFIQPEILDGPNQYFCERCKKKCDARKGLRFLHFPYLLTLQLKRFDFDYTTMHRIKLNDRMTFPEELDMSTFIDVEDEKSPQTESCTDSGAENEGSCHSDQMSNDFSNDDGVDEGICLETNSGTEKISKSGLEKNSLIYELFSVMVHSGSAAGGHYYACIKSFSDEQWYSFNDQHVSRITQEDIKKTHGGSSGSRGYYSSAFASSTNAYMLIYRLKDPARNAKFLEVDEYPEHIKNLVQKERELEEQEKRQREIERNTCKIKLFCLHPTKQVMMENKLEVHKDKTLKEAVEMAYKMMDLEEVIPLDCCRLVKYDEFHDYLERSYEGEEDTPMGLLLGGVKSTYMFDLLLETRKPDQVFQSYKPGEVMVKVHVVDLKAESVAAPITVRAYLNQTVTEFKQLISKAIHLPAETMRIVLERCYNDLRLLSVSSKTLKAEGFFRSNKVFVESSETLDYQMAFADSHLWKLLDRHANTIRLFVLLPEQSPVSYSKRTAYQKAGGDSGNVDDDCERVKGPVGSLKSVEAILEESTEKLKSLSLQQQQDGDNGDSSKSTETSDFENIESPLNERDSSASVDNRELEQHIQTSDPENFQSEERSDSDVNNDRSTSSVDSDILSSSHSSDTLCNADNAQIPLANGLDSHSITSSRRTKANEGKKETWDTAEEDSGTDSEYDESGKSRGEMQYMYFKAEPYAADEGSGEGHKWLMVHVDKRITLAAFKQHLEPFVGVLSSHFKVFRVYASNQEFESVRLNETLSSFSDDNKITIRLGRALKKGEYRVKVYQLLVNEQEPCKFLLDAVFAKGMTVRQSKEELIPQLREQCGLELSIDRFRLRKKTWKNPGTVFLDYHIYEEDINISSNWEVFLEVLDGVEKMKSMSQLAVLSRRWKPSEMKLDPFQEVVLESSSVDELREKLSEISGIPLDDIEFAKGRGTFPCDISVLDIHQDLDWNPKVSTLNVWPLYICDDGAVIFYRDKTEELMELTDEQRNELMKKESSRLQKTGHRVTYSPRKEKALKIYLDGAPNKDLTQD
# Summary of the method: as §1
# USP48 = target: T3, USP48 (UniProt Q86UV5)
# T3 sequence (whole entry): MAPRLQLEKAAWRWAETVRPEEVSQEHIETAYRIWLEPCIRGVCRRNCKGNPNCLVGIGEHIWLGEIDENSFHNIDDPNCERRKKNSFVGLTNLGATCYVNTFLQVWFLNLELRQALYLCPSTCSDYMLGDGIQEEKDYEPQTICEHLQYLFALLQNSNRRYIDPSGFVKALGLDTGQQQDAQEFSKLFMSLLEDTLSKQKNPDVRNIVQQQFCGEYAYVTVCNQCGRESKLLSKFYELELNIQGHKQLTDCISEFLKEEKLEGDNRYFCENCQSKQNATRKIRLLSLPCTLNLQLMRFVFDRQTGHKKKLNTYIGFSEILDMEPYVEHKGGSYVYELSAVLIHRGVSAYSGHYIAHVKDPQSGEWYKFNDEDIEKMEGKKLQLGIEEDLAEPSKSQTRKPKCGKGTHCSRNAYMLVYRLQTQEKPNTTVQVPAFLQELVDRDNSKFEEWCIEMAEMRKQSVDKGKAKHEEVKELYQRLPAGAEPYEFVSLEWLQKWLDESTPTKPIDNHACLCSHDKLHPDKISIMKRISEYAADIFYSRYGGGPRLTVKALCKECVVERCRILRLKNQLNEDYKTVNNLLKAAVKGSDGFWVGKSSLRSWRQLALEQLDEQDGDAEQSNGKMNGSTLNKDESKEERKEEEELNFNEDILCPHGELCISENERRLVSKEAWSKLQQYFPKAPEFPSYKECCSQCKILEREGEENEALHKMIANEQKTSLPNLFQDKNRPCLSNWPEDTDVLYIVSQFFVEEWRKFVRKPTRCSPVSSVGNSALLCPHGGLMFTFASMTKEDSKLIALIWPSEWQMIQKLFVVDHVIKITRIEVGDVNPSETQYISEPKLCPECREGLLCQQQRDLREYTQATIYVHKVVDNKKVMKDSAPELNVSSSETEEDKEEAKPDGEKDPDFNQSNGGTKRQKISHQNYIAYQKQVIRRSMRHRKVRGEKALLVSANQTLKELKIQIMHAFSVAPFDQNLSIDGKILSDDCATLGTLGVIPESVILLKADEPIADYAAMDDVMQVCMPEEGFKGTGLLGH
# Summary of the method: as §1
# USP5 = target: T4, USP5 (UniProt P45974)
# T4 sequence (whole entry): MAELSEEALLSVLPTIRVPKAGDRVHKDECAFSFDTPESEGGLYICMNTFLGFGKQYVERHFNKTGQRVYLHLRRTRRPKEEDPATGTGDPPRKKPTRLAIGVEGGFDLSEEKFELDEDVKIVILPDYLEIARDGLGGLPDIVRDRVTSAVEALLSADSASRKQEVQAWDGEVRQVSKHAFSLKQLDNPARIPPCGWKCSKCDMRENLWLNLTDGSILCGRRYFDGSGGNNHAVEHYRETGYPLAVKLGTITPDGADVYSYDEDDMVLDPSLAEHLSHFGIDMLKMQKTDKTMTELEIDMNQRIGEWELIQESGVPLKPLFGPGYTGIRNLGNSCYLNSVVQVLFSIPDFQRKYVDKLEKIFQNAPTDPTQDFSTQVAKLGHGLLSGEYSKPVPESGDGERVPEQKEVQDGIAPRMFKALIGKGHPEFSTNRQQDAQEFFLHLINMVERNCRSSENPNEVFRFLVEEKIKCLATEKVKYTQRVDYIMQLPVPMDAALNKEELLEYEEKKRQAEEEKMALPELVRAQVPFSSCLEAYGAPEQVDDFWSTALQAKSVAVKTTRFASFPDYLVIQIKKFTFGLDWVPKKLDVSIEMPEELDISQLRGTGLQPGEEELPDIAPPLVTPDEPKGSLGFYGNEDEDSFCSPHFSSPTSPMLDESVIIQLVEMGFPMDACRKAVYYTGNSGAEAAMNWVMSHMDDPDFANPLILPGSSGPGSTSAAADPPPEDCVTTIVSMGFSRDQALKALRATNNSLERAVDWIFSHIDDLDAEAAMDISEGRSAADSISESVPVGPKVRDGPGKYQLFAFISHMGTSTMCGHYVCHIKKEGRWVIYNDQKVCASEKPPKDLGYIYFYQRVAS
# Summary of the method: as §1
# USP54 = USP54 (UniProt Q70EL1)
# Summary of the method: as §1
# USP7 = USP7 (UniProt Q93009)
# Summary of the method: as §1
# USP8 = target: T5, USP8 (UniProt P40818)
# T5 sequence (whole entry): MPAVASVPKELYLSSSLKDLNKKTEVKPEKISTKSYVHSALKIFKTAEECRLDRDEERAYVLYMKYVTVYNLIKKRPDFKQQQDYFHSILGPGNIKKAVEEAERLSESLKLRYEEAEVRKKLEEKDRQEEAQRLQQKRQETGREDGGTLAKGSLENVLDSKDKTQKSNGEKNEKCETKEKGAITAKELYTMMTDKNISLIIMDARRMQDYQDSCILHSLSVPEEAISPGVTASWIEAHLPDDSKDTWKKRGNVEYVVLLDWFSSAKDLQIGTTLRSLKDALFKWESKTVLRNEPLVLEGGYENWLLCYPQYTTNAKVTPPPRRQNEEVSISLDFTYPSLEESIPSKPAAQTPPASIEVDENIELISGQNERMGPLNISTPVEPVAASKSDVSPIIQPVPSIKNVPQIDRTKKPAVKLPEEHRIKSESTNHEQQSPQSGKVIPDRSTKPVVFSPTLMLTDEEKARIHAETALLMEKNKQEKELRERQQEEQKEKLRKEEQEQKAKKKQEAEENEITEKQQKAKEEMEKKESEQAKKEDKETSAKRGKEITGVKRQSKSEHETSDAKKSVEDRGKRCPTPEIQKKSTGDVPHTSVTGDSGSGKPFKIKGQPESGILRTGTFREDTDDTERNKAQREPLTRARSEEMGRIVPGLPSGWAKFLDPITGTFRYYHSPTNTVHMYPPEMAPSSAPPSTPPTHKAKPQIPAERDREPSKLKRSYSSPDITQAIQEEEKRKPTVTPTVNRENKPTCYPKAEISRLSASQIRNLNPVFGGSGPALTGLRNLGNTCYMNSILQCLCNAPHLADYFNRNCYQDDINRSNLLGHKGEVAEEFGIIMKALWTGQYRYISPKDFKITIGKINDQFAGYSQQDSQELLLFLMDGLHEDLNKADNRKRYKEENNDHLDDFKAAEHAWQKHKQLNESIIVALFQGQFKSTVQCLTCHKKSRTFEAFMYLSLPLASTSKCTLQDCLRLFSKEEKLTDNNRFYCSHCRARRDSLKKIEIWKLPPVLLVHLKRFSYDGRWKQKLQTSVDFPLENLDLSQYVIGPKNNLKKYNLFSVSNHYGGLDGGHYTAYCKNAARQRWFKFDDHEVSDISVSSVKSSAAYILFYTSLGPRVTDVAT
# Summary of the method: as §1
# Sequence of USP54 (Q70EL1 whole entry): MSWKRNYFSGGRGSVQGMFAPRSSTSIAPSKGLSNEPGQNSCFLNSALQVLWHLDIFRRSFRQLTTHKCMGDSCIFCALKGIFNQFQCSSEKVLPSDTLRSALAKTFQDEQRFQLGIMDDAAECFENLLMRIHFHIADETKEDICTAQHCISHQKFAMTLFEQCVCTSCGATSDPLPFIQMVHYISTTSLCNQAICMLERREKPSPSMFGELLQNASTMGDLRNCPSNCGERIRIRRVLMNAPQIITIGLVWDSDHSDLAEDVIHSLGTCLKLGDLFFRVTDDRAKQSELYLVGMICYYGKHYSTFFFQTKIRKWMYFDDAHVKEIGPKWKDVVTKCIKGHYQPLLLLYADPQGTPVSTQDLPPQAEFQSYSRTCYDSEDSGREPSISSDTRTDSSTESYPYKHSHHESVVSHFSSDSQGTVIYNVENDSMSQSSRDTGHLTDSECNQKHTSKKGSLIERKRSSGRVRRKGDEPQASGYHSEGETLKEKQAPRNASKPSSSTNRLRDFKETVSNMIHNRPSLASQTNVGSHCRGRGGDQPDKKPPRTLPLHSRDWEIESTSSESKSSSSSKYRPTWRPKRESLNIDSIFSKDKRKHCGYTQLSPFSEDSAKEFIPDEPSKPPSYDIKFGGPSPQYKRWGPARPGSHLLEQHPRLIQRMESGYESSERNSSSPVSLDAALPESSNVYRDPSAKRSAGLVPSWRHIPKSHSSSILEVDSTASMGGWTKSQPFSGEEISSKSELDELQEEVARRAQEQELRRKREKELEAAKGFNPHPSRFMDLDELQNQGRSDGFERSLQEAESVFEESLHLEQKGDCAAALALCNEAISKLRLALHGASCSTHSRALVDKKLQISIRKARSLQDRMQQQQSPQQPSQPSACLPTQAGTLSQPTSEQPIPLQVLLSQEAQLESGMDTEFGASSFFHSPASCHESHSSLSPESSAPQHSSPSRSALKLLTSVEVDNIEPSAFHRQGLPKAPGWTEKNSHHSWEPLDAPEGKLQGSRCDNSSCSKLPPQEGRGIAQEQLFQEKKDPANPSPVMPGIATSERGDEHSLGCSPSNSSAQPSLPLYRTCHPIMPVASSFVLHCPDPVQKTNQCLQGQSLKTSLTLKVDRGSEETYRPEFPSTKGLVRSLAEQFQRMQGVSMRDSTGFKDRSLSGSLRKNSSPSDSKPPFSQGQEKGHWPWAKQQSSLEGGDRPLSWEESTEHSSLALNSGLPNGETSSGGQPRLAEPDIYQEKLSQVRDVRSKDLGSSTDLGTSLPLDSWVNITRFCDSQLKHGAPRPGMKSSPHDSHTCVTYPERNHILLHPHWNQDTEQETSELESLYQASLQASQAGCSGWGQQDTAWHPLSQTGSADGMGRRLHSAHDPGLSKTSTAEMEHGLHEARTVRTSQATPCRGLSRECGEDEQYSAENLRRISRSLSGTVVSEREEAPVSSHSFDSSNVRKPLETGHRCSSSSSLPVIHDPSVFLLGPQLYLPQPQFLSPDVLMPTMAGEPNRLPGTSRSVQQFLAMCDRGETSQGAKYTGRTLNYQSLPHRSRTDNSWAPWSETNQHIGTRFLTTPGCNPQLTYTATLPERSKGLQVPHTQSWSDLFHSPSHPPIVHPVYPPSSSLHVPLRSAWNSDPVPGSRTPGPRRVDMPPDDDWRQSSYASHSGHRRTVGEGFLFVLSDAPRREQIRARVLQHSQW
# Sequence of USP7 (Q93009 whole entry, looked up): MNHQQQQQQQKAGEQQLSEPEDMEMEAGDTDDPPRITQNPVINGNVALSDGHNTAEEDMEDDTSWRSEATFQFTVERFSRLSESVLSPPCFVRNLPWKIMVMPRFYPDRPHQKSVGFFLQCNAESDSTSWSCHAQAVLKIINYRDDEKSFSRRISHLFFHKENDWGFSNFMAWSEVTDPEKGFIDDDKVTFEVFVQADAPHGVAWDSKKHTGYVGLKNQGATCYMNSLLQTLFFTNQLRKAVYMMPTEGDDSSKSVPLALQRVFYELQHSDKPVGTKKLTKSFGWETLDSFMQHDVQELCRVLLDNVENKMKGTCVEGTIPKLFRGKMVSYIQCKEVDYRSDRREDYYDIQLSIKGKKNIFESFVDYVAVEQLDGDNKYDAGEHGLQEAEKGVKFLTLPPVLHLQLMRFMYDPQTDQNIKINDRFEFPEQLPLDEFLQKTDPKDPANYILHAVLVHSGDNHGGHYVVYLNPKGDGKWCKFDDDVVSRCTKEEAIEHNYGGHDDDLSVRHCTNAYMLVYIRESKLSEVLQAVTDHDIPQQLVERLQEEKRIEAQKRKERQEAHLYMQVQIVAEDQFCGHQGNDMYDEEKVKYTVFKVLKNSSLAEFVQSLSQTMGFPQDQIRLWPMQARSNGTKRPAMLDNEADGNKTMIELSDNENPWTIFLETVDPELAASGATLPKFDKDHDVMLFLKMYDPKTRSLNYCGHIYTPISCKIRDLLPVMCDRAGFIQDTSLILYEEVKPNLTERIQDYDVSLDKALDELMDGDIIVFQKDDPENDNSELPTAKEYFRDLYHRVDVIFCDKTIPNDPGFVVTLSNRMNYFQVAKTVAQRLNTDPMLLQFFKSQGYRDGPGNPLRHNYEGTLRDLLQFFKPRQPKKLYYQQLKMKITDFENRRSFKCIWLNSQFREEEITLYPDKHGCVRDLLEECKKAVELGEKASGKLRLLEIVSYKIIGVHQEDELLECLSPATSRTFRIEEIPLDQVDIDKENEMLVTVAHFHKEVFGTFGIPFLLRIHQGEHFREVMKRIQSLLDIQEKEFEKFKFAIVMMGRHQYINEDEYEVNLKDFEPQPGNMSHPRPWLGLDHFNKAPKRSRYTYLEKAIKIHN
# Sequence of USP46 (P62068 whole entry): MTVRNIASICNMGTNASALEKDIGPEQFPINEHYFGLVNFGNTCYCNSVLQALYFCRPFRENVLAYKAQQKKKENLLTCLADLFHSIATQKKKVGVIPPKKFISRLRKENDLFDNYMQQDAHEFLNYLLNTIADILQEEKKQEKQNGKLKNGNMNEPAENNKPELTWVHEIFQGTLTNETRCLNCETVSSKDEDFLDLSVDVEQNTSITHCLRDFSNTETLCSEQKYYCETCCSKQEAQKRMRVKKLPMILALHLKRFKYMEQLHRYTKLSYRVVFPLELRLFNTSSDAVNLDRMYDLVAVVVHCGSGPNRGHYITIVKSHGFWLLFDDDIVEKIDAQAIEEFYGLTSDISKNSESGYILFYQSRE
structure (smiles),measurement,setting,value
Cl.O=C(CCl)NCc1cc2c(nc1O)CCCC2,log2 ratio of Biotin-Ahx-Ub-VS probe labelling,USP42,-0.448
same,log2 ratio of Biotin-Ahx-Ub-VS probe labelling,USP46,0.127
same,log2 ratio of Biotin-Ahx-Ub-VS probe labelling,USP47,-1.45 (active)
same,log2 ratio of Biotin-Ahx-Ub-VS probe labelling,USP48,-0.169
same,log2 ratio of Biotin-Ahx-Ub-VS probe labelling,USP5,0.0226
same,log2 ratio of Biotin-Ahx-Ub-VS probe labelling,USP54,0.773
same,log2 ratio of Biotin-Ahx-Ub-VS probe labelling,USP7,-0.155
same,log2 ratio of Biotin-Ahx-Ub-VS probe labelling,USP8,-0.3
